An excerpt weighted towards active compounds, which were near 3.1% of everything screened.
VDR inhibitor: Inhibitors of the vitamin D receptor (VDR): qHTS. Potency, µM, without a hit: max response, negative = inhibition, usual class: inhibitors. actives 0.93% (n = 400,000). AID 504847, 2011. VDR-SRC2-3 peptide fluorescence polarization, 2 h; also: potency is read from the fitted curve at half-maximal effect; % is scaled to controls: 0 for no effect and ±100 for the full control effect
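After 23 nl compound addition and a short centrifugation, plates sat for 2 hours at ambient temperature; polarization of fluorescence then indicated loss of VDR binding to peptide SRC2-3.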
Vif-APOBEC3F blk: qHTS for Inhibitors of Vif-A3F Interactions: qHTS; HeLa A3F-eYFP + Vif (tagged APOBEC3F with the HIV-1 protein that degrades it), YFP fluorescence increase; Potency, µM (series often up to 46.1 µM), for inactives: at the highest dose activity, negative = active; actives 0.2% (n = 390,000); AID 602313, 2012; also: potency is read from the fitted curve at half-maximal effect; % of control where 0% means no effect; nearly all actives have a fitted effect of over 65% in size
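HeLa cells stably expressing Vif plus C-terminally eYFP-tagged A3F were seeded, incubated overnight at 37 deg C, dosed with compound, incubated overnight again at 37 deg C. Yellow fluorescence (Ex 488/Em 500-530) reported blocked Vif-mediated A3F-eYFP degradation.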
PLK1 PBD block: qHTS for Inhibitors of PLK1-PDB (polo-like kinase 1 - polo-box domain): Primary Screen | Serine/threonine-protein kinase PLK1 (Homo sapiens), P53350 | Plk1 PBD binding of FITC phosphopeptide, fluorescence polarization | Potency, µM, without a hit: max response, negative = inhibition, hits mostly inhibitors | actives 2.8% (n = 360,000); also: potency is read from the fitted curve at half-maximal effect; series mostly up to about 57 µM; % is scaled to controls: 0 for no effect and ±100 for the full control effect; nearly all actives have a fitted effect of over 65% in size
Vif-APOBEC3G blk: qHTS for Inhibitors of Vif-A3G Interactions: qHTS. DNA dC->dU-editing enzyme APOBEC-3G (Homo sapiens), Q9HC16. Potency, µM (doses to about 46.1 µM), for inactives: at the top dose activity, negative = active, hits mostly inhibitors. AID 602310, 2012. HeLa A3G-eYFP + Vif (tagged APOBEC3G with the HIV-1 protein that degrades it), YFP fluorescence, overnight. actives 0.076% (n = 410,000); also: potency is read from the fitted curve at half-maximal effect; % is scaled to controls: 0 for no effect and ±100 for the full control effect; nearly all actives have a fitted effect of over 60% in size
Target sequence (Q9HC16 whole entry, looked up): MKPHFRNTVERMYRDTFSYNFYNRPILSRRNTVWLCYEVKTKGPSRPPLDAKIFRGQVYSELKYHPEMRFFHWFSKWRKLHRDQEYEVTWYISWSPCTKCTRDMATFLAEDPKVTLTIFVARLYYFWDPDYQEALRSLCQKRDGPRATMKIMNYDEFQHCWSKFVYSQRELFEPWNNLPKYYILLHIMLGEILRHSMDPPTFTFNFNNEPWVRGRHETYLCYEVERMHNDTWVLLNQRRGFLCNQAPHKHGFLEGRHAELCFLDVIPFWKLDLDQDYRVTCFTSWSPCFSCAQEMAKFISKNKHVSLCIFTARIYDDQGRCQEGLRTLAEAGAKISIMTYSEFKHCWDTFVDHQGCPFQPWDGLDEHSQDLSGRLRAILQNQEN
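HeLa cells stably expressing Vif and C-terminally eYFP-tagged A3G, seeded overnight at 37 deg C, then exposed to compound by pintool overnight at 37 deg C. Rise in yellow fluorescence (Ex 488/Em 500-530, Acumen) marks blocked Vif-driven A3G degradation.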
TSHR antag: Antagonists of the Thyroid Stimulating Hormone Receptor: HTS campaign | actives 0.2% (n = 330,000) | activity change, negative = inhibition, % at 11.5 µM | AID 504810, 2011 | Thyrotropin receptor (Homo sapiens), P16473 | TSHR-expressing cells, TSH-stimulated cAMP HTRF, 2 h; active compounds read low;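 active = activity change below a set negative limit, meaning inhibition stronger than a set level, cut at about -70% in these data; inconclusive = activity change between two set negative limits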; also: % is scaled to controls: 0 for no effect and ±100 for the full control effect
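TSHR-expressing cells were treated with compounds, then stimulated with TSH at EC80 (4nM final) for 2 hours at 37 deg C. Cellular cAMP was measured by HTRF competition between lysate cAMP and cAMP-d2 for a cryptate-labelled anti-cAMP antibody.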
Active calls of the source: *; ? = inconclusive; . = no result shown. Unless noted, calls follow the shape of the dose curve; as a rule, active = well fitted curve in the direction sought with a large enough effect; inconclusive = small, poorly fitted or top-dose-only effect, or another doubt; inactive = no such curve, though single readings can be large; an effect the other way counts as inactive or inconclusive.

SMILES	VDR inhibitor	Vif-APOBEC3F blk	PLK1 PBD block	Vif-APOBEC3G blk	TSHR antag
O=C1NC(=O)/C(=C/c2ccc(N3CCOCC3)o2)N1	79.4µM*	-16.4%	1.0%	0.1%	5.9
COC(CNC(=O)c1ccc2c(c1)nc(C)n2-c1cccc(C)c1)OC	-10.7%	7.5%	29.9µM*	-8.8%	-4.7
CC(=O)c1ccc(N2CCN(c3ccc(C(N)=O)cc3[N+](=O)[O-])CC2)cc1	-3.5%	-2.3%	-3.7%	-1.7%	-14.5
Cc1cc(C(=O)NCc2ccccc2Cl)n(-c2ccccc2)n1	-18.6%	-3.8%	26.7µM*	1.1%	-0.8
O=C1c2ccccc2C(=O)C1Cc1cccc2ccccc12	?	2.6%	6.7µM*	?	-1.9
N#CCSc1ccccc1NC(=O)COC(=O)CCNC(=O)c1ccc([N+](=O)[O-])cc1	-1.8%	22.4µM*	4.8%	-14.7%	6.1
O=c1c2c([N+](=O)[O-])cc([N+](=O)[O-])cc2sn1Cc1ccccc1	22.4µM*	4.5%	0.752µM*	-7.3%	-19.6
COc1cccc(N2CCN(C3=NS(=O)(=O)C(c4ccc(C)cc4)=C3C)CC2)c1	-6.5%	-4.9%	.	0.4%	.
COCCNCc1ccccc1	?	1.3%	29.9µM*	2.3%	9.1
Cc1cccc(NC(=O)CO/N=C/c2ccc3c(c2)OCO3)c1	-11.1%	-1.4%	-4.7%	4.0%	0.2
CN(C(=O)CSc1nc(-c2ccccc2)c(-c2ccccc2)o1)C1CCS(=O)(=O)C1 (stereo not drawn)	-1.7%	-12.8%	29.9µM*	3.8%	-2.0
O=C(O)c1cccc(NC2=C(N3CCOCC3)C(=O)c3ccccc3C2=O)c1	70.8µM*	-2.9%	-17.7%	2.2%	-2.7
COc1ccc(/C=C/c2nccc3ccccc23)cc1OC	.	.	.	-18.4%	.
CN(NC(=O)c1ccco1)c1nc2ccccc2nc1C(F)(F)F	10.3%	11.0%	-1.5%	3.4%	-76.1*
CN(CC(=O)Nc1ccc(N2CCOCC2)cc1)C(=O)CSc1ccccc1F	-1.6%	-5.7%	?	0.7%	-2.4
CC(C)CC(=O)Nc1nnc(CCc2ccccc2)s1	-7.3%	1.0%	3.7%	2.7%	-4.2
Cc1ccc(Cn2cc(/C=C(/C#N)C(=O)Nc3cccc(Cl)c3)c3ccccc32)cc1	-1.5%	0.8%	.	0.8%	.
CC1CCN(CCCn2c(=S)[nH]c3c(sc4ccccc43)c2=O)CC1	-14.5%	-0.9%	-8.2%	-0.3%	-3.0
CC[n+]1c(/C=C/Nc2ccccc2)oc2ccc(OC)cc21	-7.4%	5.62µM*	16.0%	?	2.3
COC(=O)[C@H](COC(C)(C)C)NC(=O)O[C@@H]1C(=O)c2cc(OC)ccc2O[C@H]1c1cccc(OC)c1	7.8%	.	.	.	.
CC1(C)CC(=O)C(Sc2ccccc2[N+](=O)[O-])=C(O)C1	-14.1%	-0.7%	10.6µM*	1.6%	4.7
CC(=O)NC1C(O)C[C@@](O)(C(=O)O)OC1[C@@H](O)C(O)CO (stereo partly drawn)	19.6%	.	.	.	.
O=C(CSC1CC(=O)N(CCc2ccccc2)C1=O)Nc1cccc(Cl)c1 (stereo not drawn)	79.4µM*	-30.7%	?	0.0%	-26.6
COc1ccccc1N(C)S(=O)(=O)c1ccc(C(=O)O)cc1	8.6%	?	7.4%	8.4%	25.1
O=C(CN1C(=O)/C(=C\c2ccco2)SC1=S)Nc1ccc(O)cc1C(=O)O	-12.8%	2.4%	16.8µM*	2.9%	-1.1
SMILES	VDR inhibitor	Vif-APOBEC3F blk	PLK1 PBD block	Vif-APOBEC3G blk	TSHR antag
COc1cccc(C(=O)NC2=NC(c3ccccc3F)CC(=O)N2)c1 (stereo not drawn)	-6.5%	0.2%	.	2.0%	.
COc1ccc(NC(=O)C2=CC(c3ccc(OC)cc3)=NS(=O)(=O)N2C)cc1	-8.8%	0.0%	-2.9%	2.7%	-1.5
Cc1cc(C)nc(SCNC(=O)c2ccccc2)n1	-4.9%	-3.1%	-21.7%	-0.7%	24.6
Fc1cccc(/C=C2\CCCC3=C2NC(=S)NC3c2cccc(F)c2)c1 (stereo not drawn)	79.4µM*	-3.4%	?	-7.0%	-4.2
O=C1C2CC=CCC2C(=O)N1CC1CCCO1 (stereo not drawn)	?	-11.5%	23.8µM*	-0.2%	21.3
COc1ccc(C(=O)c2sc3nc(-c4ccccc4)ccc3c2N)cc1	3.2%	3.55µM*	-2.0%	?	-7.2
O=C(c1ccco1)N1CCC[C@@]2(CCN(c3cccc(-c4ccccc4)c3)C2)C1	28.2µM*	.	.	.	.
COc1ccc(/C=C2\SC(=Nc3ccccc3)NC2=O)cc1	.	.	.	.	6.3
COc1ccc(OCC(=O)NNC(=S)NC(=O)c2ccc([N+](=O)[O-])cc2)cc1	-17.9%	17.2%	23.8µM*	3.9%	-12.0
CC(=O)Oc1ccc(N2C(=O)C3C(C2=O)C2(C)C=CC3(C)O2)cc1 (stereo not drawn)	.	.	.	.	-21.3
O=C(Nc1ccc(C(=O)O)cc1)/C(=C\c1ccco1)NC(=O)c1ccc(Br)o1	-4.5%	4.6%	29.9µM*	3.7%	-3.6
CCOc1ccc(-n2c(SCC(=O)Nc3cc(C)on3)nc3c(c2=O)SCC3)cc1	23.4%	-3.2%	-9.3%	2.8%	-84.9*
CC(C)C[C@H](NC(=O)[C@H](CCCCN)NC(=O)[C@H](CCC(N)=O)NC(=O)[C@H](Cc1cnc[nH]1)NC(=O)[C@H](Cc1cnc[nH]1)NC(=O)[C@@H](N)C(C)C)C(=O)N[C@H](C(=O)N[C@@H](Cc1ccccc1)C(=O)N[C@@H](Cc1ccccc1)C(=O)N[C@@H](C)C(=O)N[C@@H](CCC(=O)O)C(=O)N[C@@H](CC(=O)O)C(=O)N[C@H](C(=O)NCC(=O)N[C@@H](CO)C(=O)N[C@@H](CC(N)=O)C(=O)N[C@@H](CCCCN)C(=O)O)C(C)C)C(C)C	-5.0%	.	.	.	.
O=C(Nc1nc(-c2ccccn2)cs1)c1ccc(F)c(S(=O)(=O)N2CCOCC2)c1	89.1µM*	0.4%	11.9µM*	3.3%	-15.9
O=C(Nc1ccccc1C(=O)NC(Cc1ccccc1)C(=O)NC1CCCCCC1)c1ccccc1 (stereo not drawn)	-9.3%	9.0%	26.7µM*	-8.3%	-19.5
CC(C)Cc1nnc(NC(=O)CS(=O)(=O)Cc2ccccc2)s1	-6.2%	-3.9%	23.8µM*	-1.1%	15.5
Cc1ccc(-n2ncc3c(NCCCn4ccnc4)ncnc32)cc1	-12.3%	-2.4%	.	-1.2%	.
CC(C)Cc1nn2c(=O)cc(COC(=O)c3cccc(NC(=O)c4cccs4)c3)nc2s1	19.6%	2.3%	.	1.0%	.
c1coc(-c2ccc3nncn3c2)c1	.	.	15µM*	1.6%	.
COc1ccc2o/c(=N/NC(=O)c3cccs3)c(C(N)=O)cc2c1	-16.4%	?	-7.9%	11.2µM*	-21.1
Cc1sc2ccccc2[n+]1C	.	.	.	4.6%	.
O=C(NCc1ccc2c(c1)OCO2)c1nc(S(=O)(=O)Cc2ccccc2F)ncc1Cl	-11.0%	-1.8%	13.4µM*	?	-44.3
CCCCCC(=O)Nc1cc(S(=O)(=O)N2CCCCC2)ccc1N1CCCCC1	?	-4.1%	0.0%	3.2%	.
COc1ccc(OC)c(CCNC(=O)c2ccc3c(c2)N(Cc2ccc(C)cc2)CCS3)c1	-9.1%	5.4%	.	-1.0%	.
O=NCc1ccc([N+](=O)[O-])o1	-1.1%	.	.	.	.
CCc1ccc2oc(-c3cc(NC(=O)c4cc([N+](=O)[O-])ccc4N4CCOCC4)ccc3Cl)nc2c1	-15.2%	-1.9%	.	-5.8%	.

Compound activity: PubChem BioAssay, National Center for Advancing Translational Sciences (NCATS)
